Experimental data as given in PubChem BioAssay (NCATS).
Results filed as inconclusive are left out. The source made the active and inactive calls. Calls come from the whole dose curve; as a rule, active = well fitted curve in the direction sought with a large enough effect; inconclusive = small, poorly fitted or top-dose-only effect, or another doubt; inactive = no such curve, though single readings can be large; an effect the other way counts as inactive or inconclusive.

Experiments:
[1] = target: Rap guanine nucleotide exchange factor 3 (Homo sapiens) (UniProt O95398); test: Confirmatory qHTS for antagonist of cAMP-regulated guanine nucleotide exchange factor 3 (EPAC1) (AID 1645880); note: nearly all actives have a fitted effect of over 55% in size; note: potency is the fitted concentration of half-maximal effect
In short: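 Nucleotide exchange uses 100 nM EPAC1, 250 nM RAP1B-BODIPY-GDP and 50 uM GDP, with compounds in a concentration-titration series. After 5 min at room temperature, fluorescence (480 nm ex/540 nm em) is read every 5 min for 30 min. Data are normalized to control ATA and DMSO.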

[2] = target: Rap guanine nucleotide exchange factor 3 (Homo sapiens) (UniProt O95398); test: Confirmatory qHTS for agonist of cAMP-regulated guanine nucleotide exchange factor 3 (EPAC1) (AID 1645881); note: nearly all actives have a fitted effect of over 75% in size; note: potency is the fitted concentration of half-maximal effect;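 for activation: EPAC1 catalysed release of BODIPY-GDP from Rap1B seen as fluorescence loss; 100% = effect of cAMP agonist control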
[3] = target: Rap guanine nucleotide exchange factor 4 (Homo sapiens) (UniProt Q8WZA2); test: Confirmatory qHTS for agonist of cAMP-regulated guanine nucleotide exchange factor 4 (EPAC2) (AID 1645884);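 note: nucleotide exchange releases bodipy-GDP from Rap1 and this lowers its fluorescence; nearly all actives have a fitted effect of over 65% in size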; note: potency is the fitted concentration of half-maximal effect; for activation: % is set by controls: 0 for no effect and ±100 for the full control effect
[4] = target: Rap guanine nucleotide exchange factor 4 (Homo sapiens) (UniProt Q8WZA2); test: Confirmatory qHTS for antagonist of cAMP-regulated guanine nucleotide exchange factor 4 (EPAC2) (AID 1645885); note: nearly all actives have a fitted effect of over 25% in size; note: potency is the fitted concentration of half-maximal effect; for activity change, negative = inhibition: % is set by controls: 0 for no effect and ±100 for the full control effect
[5] = target: Rap guanine nucleotide exchange factor 3 (Homo sapiens) (UniProt O95398); test: Counterscreen qHTS for antagonist of cAMP-regulated guanine nucleotide exchange factor 3 (EPAC1) (AID 1645888);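 note: fluorescence loss as bound BODIPY-GDP is released from Rap1B; % of control where 0% means no effect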
In short: (§1)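 Rap1B-BODIPY-GDP 250 nM + GDP 50 uM; cpds 7-pt, final 9.74 nM–152 uM (activator mode) or from 7.32 nM upwards (inhibitor mode); RT; FI 480/540 nm at 5 and 30 min, then ± cAMP, reread.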

[6] = target: Rap guanine nucleotide exchange factor 3 (Homo sapiens) (UniProt O95398); test: Counterscreen qHTS for agonist of cAMP-regulated guanine nucleotide exchange factor 3 (EPAC1) (AID 1645889); note: nearly all actives have a fitted effect of over 40% in size; note: potency is the fitted concentration of half-maximal effect; for activation: % of control where 0% means no effect
In short: as §1

Sequence of Rap guanine nucleotide exchange factor 3 (Homo sapiens) (O95398 whole entry, looked up): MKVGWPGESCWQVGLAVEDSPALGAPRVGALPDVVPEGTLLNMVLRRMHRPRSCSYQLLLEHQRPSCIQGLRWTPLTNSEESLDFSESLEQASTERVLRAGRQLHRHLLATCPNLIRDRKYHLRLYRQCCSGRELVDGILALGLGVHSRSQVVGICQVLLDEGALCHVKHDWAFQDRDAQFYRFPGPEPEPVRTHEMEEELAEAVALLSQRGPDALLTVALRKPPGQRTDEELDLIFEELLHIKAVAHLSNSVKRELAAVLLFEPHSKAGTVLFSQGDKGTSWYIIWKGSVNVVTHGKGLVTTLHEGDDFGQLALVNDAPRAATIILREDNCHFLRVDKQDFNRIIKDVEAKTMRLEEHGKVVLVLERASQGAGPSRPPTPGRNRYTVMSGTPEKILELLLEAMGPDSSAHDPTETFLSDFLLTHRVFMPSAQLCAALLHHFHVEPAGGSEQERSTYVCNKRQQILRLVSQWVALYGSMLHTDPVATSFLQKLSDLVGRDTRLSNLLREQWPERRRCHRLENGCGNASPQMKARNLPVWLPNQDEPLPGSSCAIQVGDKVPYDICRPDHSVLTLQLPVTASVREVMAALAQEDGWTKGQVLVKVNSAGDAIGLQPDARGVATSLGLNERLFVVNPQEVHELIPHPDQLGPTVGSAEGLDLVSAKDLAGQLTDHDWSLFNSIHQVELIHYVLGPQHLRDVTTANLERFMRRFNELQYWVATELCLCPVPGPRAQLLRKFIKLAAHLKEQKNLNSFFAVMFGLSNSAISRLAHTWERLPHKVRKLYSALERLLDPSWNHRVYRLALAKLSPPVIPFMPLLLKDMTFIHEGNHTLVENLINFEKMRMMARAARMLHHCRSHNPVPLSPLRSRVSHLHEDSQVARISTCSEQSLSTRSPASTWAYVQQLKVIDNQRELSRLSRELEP
Sequence of Rap guanine nucleotide exchange factor 4 (Homo sapiens) (Q8WZA2 whole entry, looked up): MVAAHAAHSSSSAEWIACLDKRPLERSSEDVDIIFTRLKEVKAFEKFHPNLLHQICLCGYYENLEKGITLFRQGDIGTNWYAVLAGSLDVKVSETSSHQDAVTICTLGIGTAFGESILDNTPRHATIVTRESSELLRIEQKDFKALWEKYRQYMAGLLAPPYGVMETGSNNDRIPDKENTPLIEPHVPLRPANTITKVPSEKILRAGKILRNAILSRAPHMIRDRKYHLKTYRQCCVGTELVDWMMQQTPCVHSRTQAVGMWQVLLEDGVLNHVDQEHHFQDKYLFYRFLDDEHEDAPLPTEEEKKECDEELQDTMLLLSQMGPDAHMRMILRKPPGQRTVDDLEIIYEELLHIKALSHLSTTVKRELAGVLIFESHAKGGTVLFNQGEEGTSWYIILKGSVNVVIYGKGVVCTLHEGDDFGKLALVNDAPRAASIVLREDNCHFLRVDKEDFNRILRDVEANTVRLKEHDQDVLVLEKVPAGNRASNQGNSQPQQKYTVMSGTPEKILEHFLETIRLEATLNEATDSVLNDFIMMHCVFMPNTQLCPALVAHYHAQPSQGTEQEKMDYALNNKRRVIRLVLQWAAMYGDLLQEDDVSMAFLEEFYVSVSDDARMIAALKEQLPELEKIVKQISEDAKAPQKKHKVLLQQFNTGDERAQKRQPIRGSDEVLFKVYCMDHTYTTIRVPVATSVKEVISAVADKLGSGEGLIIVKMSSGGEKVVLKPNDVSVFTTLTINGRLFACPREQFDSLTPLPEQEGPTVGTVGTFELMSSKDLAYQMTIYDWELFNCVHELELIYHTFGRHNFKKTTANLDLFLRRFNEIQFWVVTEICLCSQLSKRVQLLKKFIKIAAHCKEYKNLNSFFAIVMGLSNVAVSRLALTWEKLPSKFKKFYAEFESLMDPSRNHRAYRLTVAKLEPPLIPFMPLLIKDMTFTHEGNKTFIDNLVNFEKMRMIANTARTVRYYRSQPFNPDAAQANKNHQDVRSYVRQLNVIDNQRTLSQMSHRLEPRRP

Oc1ccc(/C=N/Nc2ncnc3c2ncn3Cc2ccccc2)cc1O
inactive: Potency [2] | activation [3] 4.96% [at 17.1 µM, percent relative to cAMP agonist control] | Potency [4] | activity change, negative = inhibition [5] -13.7% [at 30.8 µM] | activation [6] 1.06% [at 30.8 µM]
active: Potency [1] 3.55 µM

CC(/C=C1\SC(=S)N(C(C(=O)O)C(C)C)C1=O)=C\c1ccccc1 (stereo unspecified)
inactive: Potency [2] | Potency [3] | Potency [4] | Potency [5] | Potency [6]
active: Potency [1] 47.8 µM

COC(=O)C(CC(=O)c1ccc(C)cc1)n1cccn1 (stereo unspecified)
inactive: Potency [1] | Potency [2] | Potency [3] | Potency [4] | Potency [5] | Potency [6]

CCN(CC)S(=O)(=O)c1cc(NC(=O)Cn2ncc(Cl)c(Cl)c2=O)ccc1C
active: Potency [1] 39.8 µM
inactive: Potency [2] | activation [3] -11.9% [at 17.1 µM, percent relative to cAMP agonist control] | Potency [4] | activity change, negative = inhibition [5] -2.1% [at 30.8 µM] | activation [6] 5.37% [at 30.8 µM]

Cc1cc2[nH]c(=O)c(=O)[nH]c2cc1S(=O)(=O)Nc1cccc(Cl)c1
inactive: Potency [2] | Potency [3] | Potency [4] | Potency [5] | Potency [6]
active: Potency [1] 42.6 µM

COc1ccc(CC(=O)Nc2nc(-c3cccnc3)cs2)cc1
inactive: Potency [1] | Potency [2] | activation [3] 15.1% [at 17.1 µM, percent relative to cAMP agonist control] | Potency [4] | activity change, negative = inhibition [5] -4.63% [at 30.8 µM] | activation [6] -9.76% [at 30.8 µM]

COc1ccc(/C=C/C(=O)NC2CCS(=O)(=O)C2)cc1 (stereo unspecified)
inactive: Potency [1] | Potency [2] | Potency [3] | Potency [4] | Potency [5] | Potency [6]

Cc1cn(S(=O)(=O)c2ccccc2[N+](=O)[O-])cn1
inactive: Potency [1] | Potency [2] | activation [3] 0.773% [at 17.1 µM, percent relative to cAMP agonist control] | Potency [4] | activity change, negative = inhibition [5] -3.67% [at 30.8 µM] | activation [6] -4.19% [at 30.8 µM]

CS/C(N)=N/N=C/c1c(O)ccc2ccccc12
active: Potency [1] 21.3 µM
inactive: Potency [2] | Potency [3] | Potency [4] | Potency [5] | Potency [6]

C=CCN(CC=C)Cc1cc(=O)oc2cc(OC)ccc12
inactive: Potency [1] | Potency [2] | activation [3] 5.94% [at 17.1 µM, percent relative to cAMP agonist control] | Potency [4] | activity change, negative = inhibition [5] -16% [at 30.8 µM] | activation [6] -2.24% [at 30.8 µM]

CCc1ccc(OCCCSc2nc(-c3ccc(C(C)(C)C)cc3)nc3cc(=O)[nH]n23)cc1
inactive: Potency [2] | Potency [3] | Potency [4] | Potency [5] | Potency [6]
active: Potency [1] 42.6 µM

CN(C)c1ccccc1C(=O)N1CCCC(C(=O)c2ccc3ccccc3c2)C1 (stereo unspecified)
inactive: Potency [1] | Potency [2] | activation [3] 10.4% [at 17.1 µM, percent relative to cAMP agonist control] | Potency [4] | activity change, negative = inhibition [5] -1.02% [at 30.8 µM] | activation [6] 21.4% [at 30.8 µM]

COc1ccc(N2CCN(C(=O)CCc3ccccc3OC)CC2)cc1
inactive: Potency [1] | Potency [2] | Potency [3] | Potency [4] | Potency [5] | Potency [6]

CCCOc1c(OC)cccc1C1CC(=O)Nc2cc(OC)c(OC)c(OC)c21 (stereo unspecified)
inactive: Potency [1] | Potency [2] | Potency [3] | Potency [4] | Potency [5] | Potency [6]

CCOc1cc(C(=O)Nc2ccc3c(c2)n(C)c(=O)c(=O)n3C)cc(OCC)c1OCC
inactive: Potency [1] | Potency [2] | Potency [3] | outcome [4] inactive [at 12.7 µM] | Potency [5] | Potency [6]

Cc1ccc(CNS(=O)(=O)c2ccc(-n3cnnn3)c(C)c2)cc1
inactive: Potency [1] | Potency [2] | activation [3] 4.56% [at 17.1 µM, percent relative to cAMP agonist control] | Potency [4] | activity change, negative = inhibition [5] 3.48% [at 30.8 µM] | activation [6] 5.31% [at 30.8 µM]

CCOc1c(OC)cccc1C1CC(=O)Nc2cc3c(cc21)OCCO3 (stereo unspecified)
inactive: Potency [1] | Potency [2] | Potency [3] | Potency [4] | Potency [5] | Potency [6]

OCC[n+]1ccc(/C=C/c2c[nH]c3ccccc23)cc1
active: Potency [2] 56.2 µM | Potency [3] 100 µM | Potency [6] 56.2 µM
inactive: Potency [1] | Potency [4] | Potency [5]

CN1CCN(S(=O)(=O)c2ccc(Nc3ccc(F)cc3)nc2)CC1
inactive: Potency [1] | Potency [2] | activation [3] 6.27% [at 17.1 µM, percent relative to cAMP agonist control] | Potency [4] | activity change, negative = inhibition [5] -5.53% [at 30.8 µM] | activation [6] 16.5% [at 30.8 µM]

CC[n+]1c(/C=C/C=C/N(C(C)=O)c2ccccc2)sc2cc(OC)ccc21
active: Potency [2] 100 µM | Potency [3] 112 µM | Potency [6] 50.1 µM
inactive: Potency [1] | Potency [4] | Potency [5]

O=C(O)c1cc(S(=O)(=O)Nc2cc(Cl)ccc2Oc2ccccc2)ccc1O
inactive: Potency [2] | Potency [3] | Potency [4] | Potency [5] | Potency [6]
active: Potency [1] 26.9 µM

CCO/C(C)=N/Oc1cc(OC)cc(OC)c1
active: Potency [4] 23.9 µM
inactive: Potency [1] | Potency [2] | Potency [3] | Potency [5] | Potency [6]

COc1ccc(N2CCN(C(=O)c3noc4c3CCCCC4)CC2)cc1
inactive: Potency [1] | Potency [2] | Potency [3] | Potency [4] | Potency [5] | Potency [6]

CCS(=O)(=O)N1CCCC(C(=O)NCCCN(C)Cc2ccccc2)C1 (stereo unspecified)
inactive: Potency [1] | Potency [2] | Potency [3] | Potency [4] | Potency [5] | Potency [6]

O=C(O)CCCCCN1C(=O)/C(=C/c2cn(-c3ccccc3)nc2-c2cccs2)SC1=S
inactive: Potency [1] | activation [3] 17.7% [at 17.1 µM, percent relative to cAMP agonist control] | Potency [4] | activity change, negative = inhibition [5] 39% [at 30.8 µM]
active: Potency [2] 79.4 µM | Potency [6] 14.1 µM

N#Cc1c(-c2ccccc2)nc(SCc2cccc(C(F)(F)F)c2)[nH]c1=O
active: Potency [1] 26.9 µM | Potency [4] 75.7 µM
inactive: Potency [2] | Potency [3] | Potency [5] | Potency [6]

N#C/C(=C/c1ccc(N2CCOCC2)o1)c1nc2ccccc2[nH]1
active: Potency [2] 112 µM | Potency [3] 89.1 µM | Potency [4] 42.6 µM | Potency [6] 63.1 µM
inactive: Potency [1] | Potency [5]

COc1ccccc1Cn1c(=O)oc2ccc(C)cc21
inactive: Potency [1] | Potency [2] | Potency [3] | Potency [4] | Potency [5] | Potency [6]

O=C(c1ccc(Cl)cc1)C(CN1CCCCC1)c1ccccc1 (stereo unspecified)
inactive: Potency [2] | Potency [3] | Potency [4] | Potency [5] | Potency [6]
active: Potency [1] 37.9 µM

Cn1cc([C@]2(O)C(=O)Nc3ccccc32)c2ccccc21
inactive: Potency [1] | Potency [2] | activation [3] 0.506% [at 17.1 µM, percent relative to cAMP agonist control] | Potency [4] | activity change, negative = inhibition [5] -2.77% [at 30.8 µM] | activation [6] 2.4% [at 30.8 µM]

Cc1ccc2nc(-c3ccccc3)cc(C(=O)N3CC(C)OC(C)C3)c2c1 (stereo unspecified)
inactive: Potency [1] | Potency [2] | Potency [3] | Potency [4] | Potency [5] | Potency [6]
